An excerpt weighted towards active compounds, which were near 9.3% of everything screened.
NPC1 prom act: activates the NPC1 promoter | Huh7 NPC1 promoter luciferase reporter, 24 h | Potency, µM (highest dose often 9.22 µM), inactives show at the highest dose activation, actives largely listed as activators | 320,000 compounds, 2.4% hits | AID 485313; note: % of control where 0% means no effect; nearly all actives have a fitted effect of over 60% in size
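Luciferase expression driven by the NPC1 promoter was measured in stably transfected Huh7 cells after a 24 h compound incubation, using a luciferase reagent and a luminescence read.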
Rab9 promoter act: activators of Rab9 promoter | Huh7 Rab9 promoter-luciferase reporter, luminescence, 24 h | Potency, µM (doses to about 9.22 µM), without a hit: at the top dose activation, negative = inhibition, most hits filed as activators | 320,000 compounds, 2.8% hits; note: % of control where 0% means no effect; nearly all actives have a fitted effect of over 60% in size
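Luminescence from Amplite-detected luciferase (10 minutes, ambient) reports Rab9 promoter activation. Before that, stable Rab9-luciferase Huh7 cells (1500/well, reduced-serum OP-MEM I plus 10% FBS) were exposed to compound for 24 hours at 37C.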
SMN2 splice up: enhancers of SMN2 splice variant expression; HEK293 SMN2-luciferase splicing reporter, luminescence, 30-36 h; 210,000 compounds, 2.8% hits; AID 1458; Potency, µM (top dose mostly 46.1 µM), inactives show at the highest dose activity change, positive = activation, actives largely listed as activators; note: % of control where 0% means no effect; nearly all actives have a fitted effect of over 55% in size
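HEK293 cells carry an SMN2 minigene-luciferase reporter in which exon 7 inclusion puts luciferase in frame. Cells were seeded at 2000 cells/well, attached for 10-12 hours, then exposed to compounds for 30-36 hours at 37C before ONE-Glo luminescence.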
ELG1 genotoxic: inducers of genotoxicity in HEK293T ELG1-luciferase cells. Potency, µM (series often up to 46 µM), without a hit: at the highest dose activity change, positive = activation, hits mostly activators. HEK293T ELG1-luciferase reporter, luminescence, 16 h. AID 504466. 330,000 compounds, 1.3% hits; note: % of control where 0% means no effect; nearly all actives have a fitted effect of over 60% in size
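Cells (2,000/well) expressing the ELG1-luciferase fusion are dosed by pin tool and kept 16 hr at 37 °C, 5% CO2. Signal comes from ONE-Glo luciferase reagent after 30 min at room temperature.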
ELG1 repair inh: blocks ELG1-dependent DNA repair in HEK293T cells. HEK293T ELG1-luciferase reporter, luminescence, 16 h; DNA damage induced by 5-fluorouridine. Potency, µM (doses to about 46.1 µM), for the others: top-dose activity change, negative = inhibition, actives largely listed as inhibitors. 330,000 compounds, 2.3% hits; note: % is set by controls: 0 for no effect and ±100 for the full control effect; nearly all actives have a fitted effect of over 55% in size
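In this reporter screen, reduction of luminescence relative to DMSO vehicle indicated activity. Compounds and 5-fluorouridine were added together to 2,000 cells per well, incubated for 16 hr at 37 °C, then developed with ONE-Glo.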
FLuc modulator: firefly luciferase modulation, counter-screen for miR-21 project. P08659. purified FLuc, Km substrates, luminescence inhibition. 360,000 compounds, 6.9% hits. Potency, µM (titrated, usually from 57.5 µM), without a hit: at the top dose activity change, negative = inhibition, hits mostly inhibitors;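 note: plate controls were vehicle for no effect and reference inhibitor for full effect; nearly all actives have a fitted effect of over 55% in size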
Target sequence (P08659 whole entry, looked up): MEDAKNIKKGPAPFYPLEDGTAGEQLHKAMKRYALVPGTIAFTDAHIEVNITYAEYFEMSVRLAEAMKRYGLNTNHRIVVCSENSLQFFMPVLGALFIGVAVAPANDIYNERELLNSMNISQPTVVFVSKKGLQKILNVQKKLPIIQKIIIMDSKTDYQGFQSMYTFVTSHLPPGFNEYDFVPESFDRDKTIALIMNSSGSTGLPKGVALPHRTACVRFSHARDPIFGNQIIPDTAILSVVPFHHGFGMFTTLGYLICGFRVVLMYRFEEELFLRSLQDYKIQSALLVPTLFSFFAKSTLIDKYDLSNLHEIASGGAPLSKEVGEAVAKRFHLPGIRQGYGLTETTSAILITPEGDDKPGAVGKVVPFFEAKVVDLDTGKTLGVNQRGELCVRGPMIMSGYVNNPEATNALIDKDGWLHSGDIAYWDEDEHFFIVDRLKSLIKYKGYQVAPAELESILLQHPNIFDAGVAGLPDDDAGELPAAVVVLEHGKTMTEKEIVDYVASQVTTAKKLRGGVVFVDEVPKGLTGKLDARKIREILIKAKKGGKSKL
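Purified P. pyralis luciferase (10nM final) with 10uM D-luciferin and 10uM ATP (Km levels) in 50mM Tris acetate pH 7.5, 10mM Mg acetate, 0.01% Tween-20, 0.05% BSA; qHTS 6-point titration, ~60 µM downward; luminescence read.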
Active calls of the source: *. Calls come from the whole dose curve; as a rule, active = well fitted curve in the direction sought with a large enough effect; inconclusive = small, poorly fitted or top-dose-only effect, or another doubt; inactive = no such curve, though single readings can be large; an effect the other way counts as inactive or inconclusive. Potency is the fitted concentration of half-maximal effect.

For S=C(NNc1ccnc2cc(Cl)ccc12)Nc1ccc(Cl)cc1Cl the results were NPC1 prom act -18%, Rab9 promoter act -31%, ELG1 genotoxic -11%, ELG1 repair inh 21µM* and FLuc modulator -15%.
For COc1ccc(-c2coc3c2c(C)cc2oc(=O)c(CC(=O)O)c(C)c23)cc1 the results were SMN2 splice up 16% and FLuc modulator 7.6µM*.
`CCOC(=O)Nc1nnc(CCc2ccccc2)s1` gave NPC1 prom act 8%, Rab9 promoter act 4%, SMN2 splice up 13%, ELG1 genotoxic 9%, ELG1 repair inh 0% and FLuc modulator -2%.
Cc1ccc(-c2cc(C(=O)Nc3ccc4c(c3)OCCO4)c3ccccc3n2)cc1 was read as NPC1 prom act 16%, Rab9 promoter act 19%, SMN2 splice up 11µM*, ELG1 genotoxic 9%, ELG1 repair inh -4% and FLuc modulator 9.5µM*.
Screening Cc1ccc(S(=O)(=O)N2CCN(C(=O)c3ccccc3Cc3ccccc3)CC2)c(C)c1 returned NPC1 prom act -1%, Rab9 promoter act -7%, ELG1 genotoxic -14%, ELG1 repair inh 1% and FLuc modulator 0%.
Screening C=CCc1ccc(OCCCOc2ccc(C)c(C)c2)c(OC)c1 returned NPC1 prom act 0%, Rab9 promoter act -4%, SMN2 splice up -12%, ELG1 genotoxic -2%, ELG1 repair inh 8% and FLuc modulator -8%.
For S=C(NCc1ccncc1)Nc1ccc(Cl)cc1Cl the results were NPC1 prom act -3%, Rab9 promoter act -2%, SMN2 splice up -25%, ELG1 genotoxic -4%, ELG1 repair inh 16µM* and FLuc modulator 1%.
For CN(C(=O)COC(=O)C1CCN(S(=O)(=O)c2cccs2)CC1)C1CCS(=O)(=O)C1 (centres undefined) the results were NPC1 prom act -2%, Rab9 promoter act 0%, SMN2 splice up -8%, ELG1 genotoxic -5%, ELG1 repair inh -5% and FLuc modulator -1%.
`COc1ccccc1NC(=S)N/N=C/c1cccc(C)c1` gave NPC1 prom act 0%, Rab9 promoter act -2%, SMN2 splice up inconclusive, ELG1 genotoxic 4%, ELG1 repair inh inconclusive and FLuc modulator -16%.
N#Cc1c(/N=C/N2CCOCC2)sc2c1CCCCC2 was read as NPC1 prom act 4µM*, Rab9 promoter act 2.5µM*, SMN2 splice up 11µM*, ELG1 genotoxic 5.8µM*, ELG1 repair inh inconclusive and FLuc modulator 5.4µM*.
COc1ccc(C(=O)Nc2ccc3nc(C)sc3c2)cc1OC was read as NPC1 prom act 18%, Rab9 promoter act inconclusive, ELG1 genotoxic 23%, ELG1 repair inh inconclusive and FLuc modulator inconclusive.
`COc1cccc(N(C(=O)C2CSC(=O)C2)C(C(=O)NC(C)(C)C)c2ccncc2)c1` (centres undefined) gave NPC1 prom act -2%, Rab9 promoter act 1%, ELG1 genotoxic 0%, ELG1 repair inh 5% and FLuc modulator 0%.
Screening CSc1ccccc1NC(=O)Nc1ccc(F)c(Cl)c1 returned NPC1 prom act 16%, Rab9 promoter act 15%, SMN2 splice up 6%, ELG1 genotoxic 2%, ELG1 repair inh inconclusive and FLuc modulator 12µM*.
Screening C=CCn1c(C)cc(C(=O)CSc2nnc(Cc3ccccc3)o2)c1C returned NPC1 prom act 14%, Rab9 promoter act 7%, SMN2 splice up -7%, ELG1 genotoxic 1%, ELG1 repair inh 28% and FLuc modulator 15µM*.
For Cc1ccsc1C(=O)N/N=C/c1ccc2c(c1)OCO2 the results were NPC1 prom act 0.71µM*, Rab9 promoter act 0.63µM*, SMN2 splice up 2.5µM*, ELG1 genotoxic 2.3µM*, ELG1 repair inh inconclusive and FLuc modulator 1.5µM*.
For Cc1ccc(S(=O)(=O)/N=C2\C=C(Nc3cccc(C(=O)O)c3)C(=O)c3ccccc32)c(C)c1 the results were NPC1 prom act -14%, Rab9 promoter act -23%, ELG1 genotoxic -27%, ELG1 repair inh inconclusive and FLuc modulator inconclusive.
Screening COc1cc(OC)c(OC)cc1CN1CCN(Cc2ccc(C(F)(F)F)cc2)CC1 returned NPC1 prom act -7%, Rab9 promoter act -7%, ELG1 genotoxic -11%, ELG1 repair inh inconclusive and FLuc modulator 7%.
`COc1ccc(C2c3[nH]c4ccccc4c3CCN2Cc2cccn2-c2ncccn2)cc1C` (centres undefined) gave NPC1 prom act 8%, Rab9 promoter act -9%, ELG1 genotoxic -5%, ELG1 repair inh 21µM* and FLuc modulator -19%.
Screening O=C(Nc1nc2ccccc2[nH]1)c1ccc(F)c(S(=O)(=O)N2CCOCC2)c1 returned NPC1 prom act inconclusive, Rab9 promoter act inconclusive, SMN2 splice up inconclusive, ELG1 genotoxic 14%, ELG1 repair inh 16% and FLuc modulator 17µM*.
`Oc1ccc(/C=C/c2ccnc3ccccc23)cc1` gave NPC1 prom act 10%, Rab9 promoter act 17%, SMN2 splice up 21%, ELG1 genotoxic 11%, ELG1 repair inh -2% and FLuc modulator 24µM*.
Screening COc1ccc(-c2cc(C(=O)Oc3ccc(C)cc3)c3cc(C)ccc3n2)cc1 returned SMN2 splice up -3% and FLuc modulator -17%.
Screening CC(=O)c1c(N2CCN(C(=O)C3CCCO3)CC2)nc(=S)n(-c2ccccc2)c1C (centres undefined) returned NPC1 prom act -3%, Rab9 promoter act 0%, SMN2 splice up -17%, ELG1 genotoxic -3%, ELG1 repair inh 15% and FLuc modulator 1%.
Screening O=C(COc1ccc2ccccc2c1)Nc1nc2ccccc2[nH]1 returned NPC1 prom act 2%, Rab9 promoter act 1%, SMN2 splice up -19%, ELG1 genotoxic 14%, ELG1 repair inh inconclusive and FLuc modulator -3%.
COc1cc(OC)c(OC)cc1CN1CCCC(C(=O)c2sccc2C)C1 (centres undefined) was read as NPC1 prom act 1%, Rab9 promoter act 0%, ELG1 genotoxic -1%, ELG1 repair inh 2% and FLuc modulator 1%.
For CCCOc1ccc(N2C(=O)CC(N(CCc3ccc(OC)c(OC)c3)C(=S)Nc3ccccc3)C2=O)cc1 (centres undefined) the results were NPC1 prom act -11%, Rab9 promoter act -2%, SMN2 splice up -20%, ELG1 genotoxic -3%, ELG1 repair inh 16µM* and FLuc modulator -1%.
Screening CSc1nc2nc3c(cc2c(=O)n1-c1ccccc1)COC(C)(C)C3 returned NPC1 prom act -9%, Rab9 promoter act -9%, SMN2 splice up 4%, ELG1 genotoxic -5%, ELG1 repair inh -3% and FLuc modulator -4%.
O=C(c1ccncc1)N1N=C(c2ccc(Cl)cc2)CC1c1ccccc1O (centres undefined) was read as NPC1 prom act 1%, Rab9 promoter act 24%, ELG1 genotoxic inconclusive, ELG1 repair inh inconclusive and FLuc modulator 17µM*.

Bioassay records from PubChem.
